Holding throughout (design): scale not given: direction of the effect not stated beside the values
The target of assay [1] is Protein translocase subunit SecA (Escherichia coli (strain K12)) (UniProt P10408). Put plainly: Assay to Identify E. coli SecA ATPase Inhibitors. As to conditions: 30 µM. In kind it is functional.
Assay [2] addresses T1, Ubiquitin-activating enzyme e1, putative (Leishmania donovani (strain BPK282A1)) (UniProt E9BSI1).
T1 sequence (whole entry): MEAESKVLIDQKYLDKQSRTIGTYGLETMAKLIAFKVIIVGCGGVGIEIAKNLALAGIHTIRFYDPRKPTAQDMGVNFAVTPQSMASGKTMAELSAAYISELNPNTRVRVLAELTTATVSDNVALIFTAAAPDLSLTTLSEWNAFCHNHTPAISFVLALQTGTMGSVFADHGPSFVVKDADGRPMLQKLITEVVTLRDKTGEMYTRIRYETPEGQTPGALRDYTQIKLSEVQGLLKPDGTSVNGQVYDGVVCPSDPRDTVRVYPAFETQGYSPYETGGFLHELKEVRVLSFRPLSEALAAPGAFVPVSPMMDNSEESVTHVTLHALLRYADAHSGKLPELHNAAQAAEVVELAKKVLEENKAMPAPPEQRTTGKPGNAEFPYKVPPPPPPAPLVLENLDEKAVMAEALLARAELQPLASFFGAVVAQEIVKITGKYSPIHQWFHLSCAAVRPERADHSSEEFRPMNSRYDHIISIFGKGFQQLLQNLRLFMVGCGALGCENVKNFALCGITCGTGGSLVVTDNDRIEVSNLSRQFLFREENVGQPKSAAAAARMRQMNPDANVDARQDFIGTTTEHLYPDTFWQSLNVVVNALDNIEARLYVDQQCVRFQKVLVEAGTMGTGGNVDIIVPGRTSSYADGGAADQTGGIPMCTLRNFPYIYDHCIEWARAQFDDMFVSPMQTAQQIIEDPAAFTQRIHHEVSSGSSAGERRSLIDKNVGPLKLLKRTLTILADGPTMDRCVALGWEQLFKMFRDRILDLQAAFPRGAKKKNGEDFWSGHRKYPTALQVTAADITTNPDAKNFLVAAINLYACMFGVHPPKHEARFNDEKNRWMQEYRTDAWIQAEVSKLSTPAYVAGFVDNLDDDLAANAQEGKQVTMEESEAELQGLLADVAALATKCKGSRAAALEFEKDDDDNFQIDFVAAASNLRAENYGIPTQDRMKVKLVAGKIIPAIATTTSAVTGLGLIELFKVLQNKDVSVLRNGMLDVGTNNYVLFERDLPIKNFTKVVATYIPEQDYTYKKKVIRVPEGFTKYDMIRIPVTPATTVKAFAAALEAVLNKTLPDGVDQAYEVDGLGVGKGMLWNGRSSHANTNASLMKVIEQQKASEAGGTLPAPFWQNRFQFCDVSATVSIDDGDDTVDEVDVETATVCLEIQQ
Briefly: Leishmania donovani Ubiquitin Activating Enzyme (LdE1). In kind it is functional. As to conditions: 30 µM.

The target in assay [3] is T2, Aspartate--tRNA(Asp/Asn) ligase (Mycobacterium tuberculosis (strain ATCC 25618 / H37Rv)) (UniProt P9WFW3). Further: in the data most compounds retested in dose-response had high values.
T2 sequence (whole entry): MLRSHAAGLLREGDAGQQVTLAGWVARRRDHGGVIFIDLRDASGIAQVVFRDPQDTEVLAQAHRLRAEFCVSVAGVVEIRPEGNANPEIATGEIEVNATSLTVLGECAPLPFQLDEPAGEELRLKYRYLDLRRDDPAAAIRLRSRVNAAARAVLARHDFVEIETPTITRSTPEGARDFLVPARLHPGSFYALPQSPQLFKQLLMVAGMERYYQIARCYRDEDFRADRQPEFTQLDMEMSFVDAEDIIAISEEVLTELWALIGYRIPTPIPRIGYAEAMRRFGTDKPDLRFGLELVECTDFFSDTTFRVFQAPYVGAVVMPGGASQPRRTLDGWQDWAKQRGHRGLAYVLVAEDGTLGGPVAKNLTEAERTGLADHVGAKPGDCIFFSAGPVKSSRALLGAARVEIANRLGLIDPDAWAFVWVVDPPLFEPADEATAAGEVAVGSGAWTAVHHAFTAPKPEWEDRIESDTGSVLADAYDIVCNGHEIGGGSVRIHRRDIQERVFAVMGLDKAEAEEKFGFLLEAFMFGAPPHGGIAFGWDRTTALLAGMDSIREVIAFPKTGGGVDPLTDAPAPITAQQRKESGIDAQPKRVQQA
Put plainly: Assay for Asp RNA synthetase-1 from Mycobacterium tuberculosis. In kind it is functional. As to conditions: 30 µM.

The target in assay [4] is AMP-activated protein kinase, AMPK (Homo sapiens) (UniProt P54646+O43741+P54619+Q9UGJ0+Q9Y478+Q13131+Q9UGI9). Briefly: AMP-dependent Kinase enzyme assay. An in vitro enzyme assay that detects ADP turnover that is directly proportional to AMPK activity. This uses naive AMPK that is activated during the assay with MK-8722. The class given is functional. The following applies: 30 µM.

The target in assay [5] is Sialic acid-binding Ig-like lectin 9 (Homo sapiens) (UniProt Q9Y336). Put plainly: Hs-Siglec9 ALPHAscreen SOP 20170721. As to conditions: 10 µM.
Sialic acid-binding Ig-like lectin 9 (Homo sapiens), sequence (Q9Y336 whole entry): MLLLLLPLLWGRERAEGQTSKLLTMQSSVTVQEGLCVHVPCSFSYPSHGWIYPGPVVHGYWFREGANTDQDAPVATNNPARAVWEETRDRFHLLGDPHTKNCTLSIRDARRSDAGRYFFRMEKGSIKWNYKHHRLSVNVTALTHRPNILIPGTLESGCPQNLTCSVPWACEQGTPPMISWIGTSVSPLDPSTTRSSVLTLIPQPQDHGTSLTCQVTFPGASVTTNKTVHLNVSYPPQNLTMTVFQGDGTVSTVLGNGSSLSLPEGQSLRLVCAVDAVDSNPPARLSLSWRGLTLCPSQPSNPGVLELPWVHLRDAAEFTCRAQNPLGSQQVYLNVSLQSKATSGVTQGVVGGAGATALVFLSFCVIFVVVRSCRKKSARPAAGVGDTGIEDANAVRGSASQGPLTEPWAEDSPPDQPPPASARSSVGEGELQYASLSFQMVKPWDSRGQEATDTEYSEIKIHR
In the next assay the test system is Trypanosoma cruzi. Put plainly: Trypanosoma cruzi phosphomannomutase and mannose-1-phosphate guanylyltransferase assay. In kind it is functional. As to conditions: 10 µM.
The target of assay [6] is T3, Arginase-2, mitochondrial (Homo sapiens) (UniProt P78540).
T3 sequence (whole entry): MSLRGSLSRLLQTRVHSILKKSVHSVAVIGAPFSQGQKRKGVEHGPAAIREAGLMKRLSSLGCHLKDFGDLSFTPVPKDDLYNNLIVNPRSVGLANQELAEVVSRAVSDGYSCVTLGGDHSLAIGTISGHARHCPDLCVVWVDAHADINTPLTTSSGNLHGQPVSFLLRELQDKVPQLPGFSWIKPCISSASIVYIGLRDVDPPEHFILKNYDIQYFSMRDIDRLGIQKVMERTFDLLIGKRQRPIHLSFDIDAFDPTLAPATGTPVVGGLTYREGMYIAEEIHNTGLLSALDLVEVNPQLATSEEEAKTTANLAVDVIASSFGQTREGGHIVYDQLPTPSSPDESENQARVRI
Briefly: in vitro enzyme assay to detect the production of urea directly proportional to the activity of Arginase II. Further: in the data most compounds retested in dose-response had high values. The class given is functional. As to conditions: 33.3 µM.

Assay [7] concerns the target T4, Proteasome subunit beta (Trypanosoma cruzi) (UniProt O96673).
T4 sequence (whole entry): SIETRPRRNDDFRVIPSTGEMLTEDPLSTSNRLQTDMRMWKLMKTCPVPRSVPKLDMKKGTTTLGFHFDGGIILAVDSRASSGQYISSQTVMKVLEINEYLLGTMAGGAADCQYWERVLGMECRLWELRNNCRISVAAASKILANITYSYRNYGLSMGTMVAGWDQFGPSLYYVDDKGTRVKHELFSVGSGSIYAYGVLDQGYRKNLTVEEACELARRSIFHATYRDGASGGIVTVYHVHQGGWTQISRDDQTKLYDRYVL
Put plainly: Trypanosoma cruzi proteasome chymotrypsin-like activity (TcProtChymo) assay. Further: in the data most compounds retested in dose-response had high values. In kind it is functional. As to conditions: 9.37 µM.

For a further assay, the species on record is Homo sapiens. Put plainly: To identify inhibition of the IFN signalling (Jak-Stat) pathway via expression of an eGFP reporter gene under the control of an IFN-stimulated response element (ISRE) containing MxA promoter. In kind it is functional. The following applies: 30 µM. On the technique in general: In a reporter assay the amount or activity of a reporter protein is the signal.

The target of assay [8] is Shiga toxin 2 (Escherichia coli O157:H7) (UniProt P09385+P09386). Put plainly: E. coli 0.157:H7 Shiga Toxin SOP - stx2 screening assay. In kind it is functional. As to conditions: 30 µM.
Assay [9] deals with T5, Tyrosyl-tRNA synthetase, putative (Trypanosoma cruzi (strain CL Brener)) (UniProt Q4DSP6).
T5 sequence (whole entry): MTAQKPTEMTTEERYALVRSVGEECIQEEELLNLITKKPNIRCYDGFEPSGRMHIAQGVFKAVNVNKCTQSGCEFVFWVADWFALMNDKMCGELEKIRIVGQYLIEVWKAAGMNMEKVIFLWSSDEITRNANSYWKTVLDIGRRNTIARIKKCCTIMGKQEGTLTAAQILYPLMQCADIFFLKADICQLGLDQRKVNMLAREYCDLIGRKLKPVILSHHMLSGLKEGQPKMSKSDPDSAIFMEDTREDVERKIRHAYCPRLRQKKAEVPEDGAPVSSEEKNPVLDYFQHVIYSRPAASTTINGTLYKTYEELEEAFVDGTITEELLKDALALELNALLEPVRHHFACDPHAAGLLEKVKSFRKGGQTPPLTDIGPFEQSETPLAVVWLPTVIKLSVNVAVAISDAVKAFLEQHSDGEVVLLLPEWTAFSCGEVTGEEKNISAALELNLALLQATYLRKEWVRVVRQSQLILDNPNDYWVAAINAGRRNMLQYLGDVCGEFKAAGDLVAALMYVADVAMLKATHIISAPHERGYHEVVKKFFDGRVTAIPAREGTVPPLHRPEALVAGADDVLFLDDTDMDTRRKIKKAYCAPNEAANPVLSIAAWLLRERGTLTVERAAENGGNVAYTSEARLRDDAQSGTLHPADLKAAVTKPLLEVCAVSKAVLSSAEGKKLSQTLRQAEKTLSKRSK
Put plainly: Trypanosoma cruzi tyrosyl tRNA synthetase (TcYRS) _High Tyrosine SOP. Further: in the data most compounds retested in dose-response had high values. The class given is functional. The following applies: 30 µM.

Assay [10] deals with T5, Tyrosyl-tRNA synthetase, putative (Trypanosoma cruzi (strain CL Brener)). Put plainly: Trypanosoma cruzi tyrosyl tRNA synthetase (TcYRS) SOP. The following applies: 30 µM. The class given is functional.
For assay [11], the target named is Chromo domain-containing protein 1 (Saccharomyces cerevisiae (strain ATCC 204508 / S288c) (Baker's yeast)) (UniProt P32657). Put plainly: ScCHD-1 Enzyme Inhibition Assay. Further: in the data most compounds retested in dose-response had high values. The class given is functional. As to conditions: 30 µM.
Chromo domain-containing protein 1 (Saccharomyces cerevisiae (strain ATCC 204508 / S288c) (Baker's yeast)), sequence (P32657 whole entry, the tested form may be a part): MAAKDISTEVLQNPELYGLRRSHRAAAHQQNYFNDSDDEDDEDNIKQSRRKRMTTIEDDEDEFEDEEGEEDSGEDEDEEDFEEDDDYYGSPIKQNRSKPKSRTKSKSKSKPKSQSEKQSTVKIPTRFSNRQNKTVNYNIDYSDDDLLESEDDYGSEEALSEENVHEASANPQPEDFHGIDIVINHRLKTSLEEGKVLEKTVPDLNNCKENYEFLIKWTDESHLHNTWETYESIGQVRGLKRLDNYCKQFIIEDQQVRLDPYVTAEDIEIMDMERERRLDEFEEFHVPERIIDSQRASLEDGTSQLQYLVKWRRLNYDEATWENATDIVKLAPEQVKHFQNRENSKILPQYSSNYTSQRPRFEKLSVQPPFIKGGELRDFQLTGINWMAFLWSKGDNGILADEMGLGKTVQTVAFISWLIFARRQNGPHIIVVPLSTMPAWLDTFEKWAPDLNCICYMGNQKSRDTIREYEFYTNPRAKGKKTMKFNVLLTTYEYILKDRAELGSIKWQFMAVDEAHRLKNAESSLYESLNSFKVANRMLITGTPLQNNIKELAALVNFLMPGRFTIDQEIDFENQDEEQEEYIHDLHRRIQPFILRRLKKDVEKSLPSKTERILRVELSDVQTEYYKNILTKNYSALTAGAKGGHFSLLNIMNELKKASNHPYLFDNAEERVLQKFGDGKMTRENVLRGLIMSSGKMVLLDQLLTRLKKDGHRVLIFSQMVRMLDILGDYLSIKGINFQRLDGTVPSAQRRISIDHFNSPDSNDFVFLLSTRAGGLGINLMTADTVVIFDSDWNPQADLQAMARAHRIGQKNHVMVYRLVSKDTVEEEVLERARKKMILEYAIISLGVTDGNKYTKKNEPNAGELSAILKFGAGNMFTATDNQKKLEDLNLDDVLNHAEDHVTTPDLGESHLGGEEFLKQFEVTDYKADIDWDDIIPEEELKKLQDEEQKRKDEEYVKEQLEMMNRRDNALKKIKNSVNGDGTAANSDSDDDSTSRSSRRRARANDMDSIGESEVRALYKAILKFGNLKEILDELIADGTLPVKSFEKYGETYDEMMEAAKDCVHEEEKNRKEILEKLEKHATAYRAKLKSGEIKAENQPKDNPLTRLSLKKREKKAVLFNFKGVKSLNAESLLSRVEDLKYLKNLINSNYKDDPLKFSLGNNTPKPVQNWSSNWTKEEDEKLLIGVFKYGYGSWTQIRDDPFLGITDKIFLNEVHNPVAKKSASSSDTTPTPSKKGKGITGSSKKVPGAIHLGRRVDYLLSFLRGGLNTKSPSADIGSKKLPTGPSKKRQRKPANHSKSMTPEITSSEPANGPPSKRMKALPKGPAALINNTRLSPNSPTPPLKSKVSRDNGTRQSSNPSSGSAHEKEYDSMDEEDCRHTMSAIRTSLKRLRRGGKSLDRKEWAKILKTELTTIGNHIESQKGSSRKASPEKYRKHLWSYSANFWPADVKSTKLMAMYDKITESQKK

SMILES strings stand for the structures. For some of these results: Results with a measured potency or affinity are listed apart.

Protein translocase subunit SecA (Escherichia coli (strain K12)), sequence (P10408 whole entry): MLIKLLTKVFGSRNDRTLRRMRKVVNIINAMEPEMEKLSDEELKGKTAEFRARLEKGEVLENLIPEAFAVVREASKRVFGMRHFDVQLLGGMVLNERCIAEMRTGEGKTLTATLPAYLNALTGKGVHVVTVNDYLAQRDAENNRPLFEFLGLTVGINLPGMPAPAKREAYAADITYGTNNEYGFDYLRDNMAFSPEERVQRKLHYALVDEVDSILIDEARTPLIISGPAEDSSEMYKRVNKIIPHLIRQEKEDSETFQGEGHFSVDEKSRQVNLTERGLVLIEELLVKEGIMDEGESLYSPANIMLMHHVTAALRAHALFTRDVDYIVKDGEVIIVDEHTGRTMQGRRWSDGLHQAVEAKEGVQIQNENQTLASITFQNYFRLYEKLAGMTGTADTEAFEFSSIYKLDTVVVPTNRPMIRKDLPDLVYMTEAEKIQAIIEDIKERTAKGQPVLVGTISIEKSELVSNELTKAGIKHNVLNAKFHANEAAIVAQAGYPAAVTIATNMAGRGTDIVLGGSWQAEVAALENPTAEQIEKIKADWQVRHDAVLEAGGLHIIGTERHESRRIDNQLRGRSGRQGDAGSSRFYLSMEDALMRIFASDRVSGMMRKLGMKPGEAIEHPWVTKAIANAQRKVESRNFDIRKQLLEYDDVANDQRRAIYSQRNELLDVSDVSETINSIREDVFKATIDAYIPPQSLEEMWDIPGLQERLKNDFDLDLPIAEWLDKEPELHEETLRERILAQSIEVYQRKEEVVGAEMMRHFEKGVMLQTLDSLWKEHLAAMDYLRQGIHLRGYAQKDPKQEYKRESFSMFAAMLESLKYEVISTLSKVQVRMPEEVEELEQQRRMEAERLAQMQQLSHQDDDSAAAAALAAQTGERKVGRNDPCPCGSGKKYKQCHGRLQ

As to `CN(CCc1ccc(F)cc1)Cc1nc2c(cnn2C)c(=O)[nH]1`, the Percent Effect in [1] was -6.94%; in [2] it was 21.1%; in assay [3], -1.46%; in [4] it was -5.8%; in [5], 1.02%; with Trypanosoma cruzi, 2.33%. For the same compound, the Percent Effect in [6] is -6.47%; in [7], 14.5%; in the assay listed under Homo sapiens, 2.88%; in assay [8] it was 14.7%; in [9], 10.3%; in assay [10] it was 23.5%. Moreover, the Percent Effect in assay [11] was -6.22%.
Consider `O=C(NC1CCC1)[C@@H]1C[C@@H]2CCN(Cc3ccncc3)C[C@H]2O1`, for which the Percent Effect in [1] is -4.4%; in [2], 8%; in [3], -3.87%; in assay [4], 0.172%; in assay [5], 2.75%; in the assay on Trypanosoma cruzi, 5.79%. Further, the Percent Effect in assay [6] is -52.1%; in assay [7] it was 8.21%; in the assay filed under Homo sapiens it was 21.8%; in assay [8], 1.98%; in assay [9], 4.17%; in assay [10] it was 12.5%. The Percent Effect in assay [11] is -8.66%.
For the compound `COc1ccccc1C1SCC(=O)Nc2n[nH]cc21` (configuration not stated), the Percent Effect in assay [1] is -5.34%; in assay [2], 5.26%; in assay [3] it was 6.47%; in assay [4], 16.6%; in assay [5], -1.26%; in the assay on Trypanosoma cruzi, -2.63%. Moreover, the Percent Effect in [6] is 15.4%; in [7], 12.6%; in the assay listed under Homo sapiens, -13.4%; in [8], 5.55%; in [9], 3.19%; in assay [10] it was 2.6%. Besides, the Percent Effect in assay [11] was -2.61%.
`O=C(C1CC1)N1CCC2(CC1)OCCO2`: the Percent Effect in assay [1] is -2.52%; in [2], 7.89%; in [3], 0.21%; in [4], -0.0617%; in assay [5], -9.69%; in the assay with Trypanosoma cruzi it was -4.38%. The Percent Effect in assay [6] is 2.37%; in [7], 14.1%; in the assay listed under Homo sapiens it was 14.1%; in [8], -6.13%; in assay [9], 0%; in [10], 10.4%. Moreover, in assay [11], the Percent Effect is -6.58%.

The values above are taken from ChEMBL document CHEMBL3988442, “University of Dundee, Small-Polar-MMV Screening Library” (2021).
